From PubChem BioAssay
Several values for one entry are separate records, joined by “and”; a condition that tells them apart may be missing. Identical values can stand only once. Activity calls are given as the source filed them.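 The calls were made as follows, unless noted: active = inhibition at or above 50% relative to wild type and mutant plate controls; inactive = inhibition below 50%.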 Residues, ends and D or L forms follow the SMILES beside them.

How the values were obtained:
[1] = inhibitors of TNFa-induced NFkB p65 translocation, primary screen, imaging, HUVEC, MLSMR starter and 10KST1 sets (AID 438;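 active = inhibition above 20% together with a positive visual image hit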;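 also: compound added about 3h40 before a 20 min TNFalpha stimulation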;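 as to inhibition: signal is the nuclear over cytoplasmic p65 intensity ratio per well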); conditions: HUVEC TNFa-induced p65 nuclear translocation; cell count: measured here: nuclei count (cytotoxicity indicator), at 2.08 µM unless noted; inhibition: at 2 µM, stronger effect = higher value unless noted
[2] = reduction of polyQ htt aggregates in cells – imaging, exon1htt(103Q)mCFP cells, high-content imaging, primary screen (AID 483;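 active = visual image review flags a hit and inhibition of aggregation exceeds 20%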;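 also: compound exposure lasted 3 days before fixation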;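 as to nuclei count: percent of the per-plate median nuclei count of sample wells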); conditions: exon1htt(103Q)mCFP cell line, aggregate imaging, at 2 µM; inhibition of aggregation: stronger effect = higher value; nuclei count: measured here: cell count, toxicity
[3] = endothelial E-selectin expression blockers – imaging, HUVEC, immunofluorescence, MLSMR starter and 10KST1 sets, primary screen (AID 487;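 active = visually confirmed hit in the image check and inhibition above 20%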;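 as to inhibition: signal is fraction of cell area covered by stained E-selectin grains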;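 as to nuclei count: 100% = median nuclei count of all wells on the same plate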); conditions: HUVEC TNFalpha-induced E-selectin immunofluorescence imaging, at 2 µM; inhibition: stronger effect = higher value; nuclei count: measured here: cell number, toxicity
[4] = Primary imaging screen for DUSP6 inhibitors that restore phospho-Erk in transfected HeLa cells, chemical complementation (AID 609;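 active = compounds giving at least 50% inhibition in the cell-based MKP-3 phosphatase rescue imaging test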;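 as to inhibition: phospho-Erk level distribution per well compared with pooled transfected vehicle control wells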); conditions: HeLa MKP-3 transfected, phospho-Erk imaging KS statistic, at 10 µM
[5] = biological target: Dual specificity protein phosphatase 6 (Homo sapiens) (UniProt Q16828); test: as above; conditions: HeLa MKP-3 transfected, phospho-Erk imaging KS statistic, at 10 µM, stronger effect = higher value
[6] = biological target: Voltage-gated potassium channel subunit beta-2 (Rattus norvegicus) (UniProt P62483); test: inhibitors of rat Kvbeta2 reductase activity – biochemical, NADPH fluorescence, primary screen (AID 622;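 active = fluorescence slope higher than the sample average by over 3 SD, cut at about -0.22 in these data, passing the limit was not always enough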;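 also: slope of raw intensity against log time taken from 70 to 1610 s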); conditions: recombinant KvBeta, 4-cyanobenzaldehyde reduction, at 10 µM, stronger effect = higher value
[7] = biological target: Voltage-gated potassium channel subunit beta-2 (Rattus norvegicus) (UniProt P62483); test: enhancers of rat Kvbeta2 NADPH turnover – biochemical, NADPH fluorescence, primary screen (AID 623;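 active = NADPH fluorescence slope more negative than the mean of all samples by about 3 SD, 99.7% confidence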;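 also: fluorescence intensity change per second fitted from 20 to 320 s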); conditions: Recombinant KvBeta, NADPH fluorescence decrease slope, 10 min; at 10 µM; stronger effect = lower value
[8] = biological target: Alpha-2C adrenergic receptor (Homo sapiens) (UniProt P18825); test: compounds altering alpha2C-coupled GIRK flux – cell-based, HEK293 alpha2C/GIRK1/2, thallium flux, primary screen (AID 624;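 active = fluorescence slope after compound addition differing from the mean of all screened samples at 99.7% confidence, in either direction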;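 also: slope of fluorescence ratio to pre-addition baseline per second over 15 to 24 s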); conditions: thallium flux BTC fluorescence, at 10 µM, actives lie on both sides
[9] = inhibitors of larval lipid processing in zebrafish, primary screen, whole organism, PED6 fluorescence, gall bladder and intestine (AID 686;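 active = a full or partial loss of lipid-probe fluorescence in the fish gall bladder, intestine or both, judged by eye; inactive = no fluorescence loss, or compound toxic to the fish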;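 also: larvae 5 to 7 days old with five fish per well; signal comes from phospholipase A2 cleavage of quenched PED6 carried via bile; overnight exposure to compound and PED6 before scoring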); conditions: Zebrafish larvae PED6 lipid processing, fluorescence scoring
[10] = loss of swimming-algae plug formation – whole organism, Chlamydomonas reinhardtii, WT vs cilia-less mutant, absorbance, 96-well, primary screen (AID 463189); conditions: Chlamydomonas reinhardtii gravitaxis, OD600 absorbance, 2 days; at 10 µM; stronger effect = higher value;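 also: 0% = wild type cc124 cells in DMSO and 100% = ciliumless bld1 mutant cells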
[11] = blockers of RIG-like receptor reporter activation – cell-based, Sendai virus stimulus, luciferase, 10K MLSCN set, TLR/RLR signaling modifier project, primary screen (AID 602276;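 active = inhibition at or above 50% at 10 µM; inactive = inhibition below 50%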;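 also: firefly luciferase from ISG56 promoter only with Renilla not read in this screen; 0% = Sendai virus plus DMSO and 100% = medium plus DMSO without virus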); conditions: HEK293 RL24 IRF3 luciferase reporter, at 10 µM, stronger effect = higher value
[12] = TLR3 IRF3 reporter activation blockers – cell-based, poly I:C stimulus, luciferase, 10K MLSCN set, primary screen (AID 602277;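 active = inhibition of the reporter signal at or above 50%; inactive = inhibition below 50%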); conditions: HEK293-TLR3 RL24 IRF3 luciferase reporter, at 10 µM, stronger effect = higher value
[13] = measured here: cell density z-score
[14] = measured here: nuclear c-Myc green intensity z-score
[15] = measured here: nuclear pErk red intensity z-score, stronger effect = higher value

Chain of Alpha-2C adrenergic receptor (Homo sapiens) (P18825 whole entry, looked up): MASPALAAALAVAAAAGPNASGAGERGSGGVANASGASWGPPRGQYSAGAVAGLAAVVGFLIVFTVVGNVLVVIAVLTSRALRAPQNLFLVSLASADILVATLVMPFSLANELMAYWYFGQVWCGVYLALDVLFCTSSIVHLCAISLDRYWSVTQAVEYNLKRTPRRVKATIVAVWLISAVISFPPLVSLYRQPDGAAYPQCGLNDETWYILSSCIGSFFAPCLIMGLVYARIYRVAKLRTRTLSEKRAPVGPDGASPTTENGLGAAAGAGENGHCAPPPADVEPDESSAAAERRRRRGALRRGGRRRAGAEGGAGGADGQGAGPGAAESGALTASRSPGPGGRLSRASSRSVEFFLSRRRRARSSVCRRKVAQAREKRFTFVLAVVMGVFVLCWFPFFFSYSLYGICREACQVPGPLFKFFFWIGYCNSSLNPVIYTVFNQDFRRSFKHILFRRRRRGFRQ
Chain of Voltage-gated potassium channel subunit beta-2 (Rattus norvegicus) (P62483 whole entry, looked up): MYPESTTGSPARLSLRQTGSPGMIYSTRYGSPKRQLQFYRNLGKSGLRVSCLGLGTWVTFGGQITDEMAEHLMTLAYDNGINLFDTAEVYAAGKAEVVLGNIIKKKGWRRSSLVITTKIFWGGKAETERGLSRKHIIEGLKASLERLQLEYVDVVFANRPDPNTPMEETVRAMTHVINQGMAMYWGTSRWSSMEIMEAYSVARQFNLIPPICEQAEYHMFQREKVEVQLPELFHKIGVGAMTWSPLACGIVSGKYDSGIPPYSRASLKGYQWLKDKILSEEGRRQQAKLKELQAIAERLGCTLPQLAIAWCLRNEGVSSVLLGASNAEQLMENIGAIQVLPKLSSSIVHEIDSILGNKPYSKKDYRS
Chain of Dual specificity protein phosphatase 6 (Homo sapiens) (Q16828 whole entry, looked up): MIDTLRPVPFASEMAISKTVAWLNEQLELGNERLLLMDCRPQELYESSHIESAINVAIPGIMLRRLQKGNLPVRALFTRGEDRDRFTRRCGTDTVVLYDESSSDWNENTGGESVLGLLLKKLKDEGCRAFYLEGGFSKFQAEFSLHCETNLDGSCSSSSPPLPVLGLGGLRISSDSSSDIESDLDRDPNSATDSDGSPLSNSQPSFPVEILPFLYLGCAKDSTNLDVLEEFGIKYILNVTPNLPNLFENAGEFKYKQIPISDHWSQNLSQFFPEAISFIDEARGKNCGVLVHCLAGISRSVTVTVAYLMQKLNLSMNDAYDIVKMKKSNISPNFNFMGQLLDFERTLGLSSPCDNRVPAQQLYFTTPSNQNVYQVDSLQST

Row | SMILES | cell count [1] | inhibition [1] | inhibition of aggregation [2] | nuclei count [2] [%] | inhibition [3] | nuclei count [3] [%] | z-score [4, 13] | z-score [4, 14] | z-score [4, 15] | inhibition [5] | fluorescence slope [6] | NADPH fluorescence slope [7] | slope [8] | outcome [9] | inhibition [10] | inhibition [11] | inhibition [12]
1 | NCC(CC(=O)O)c1ccc(Cl)cc1 (stereo unspecified) | 601 | -13.8% (inactive) | -0.4% (inactive) | 95.6 | -102% (inactive) | 112 | -0.759 | 1.88 | 0.491 | 9.37% (inactive) | -0.448 (inactive) | -4.9e-05 (inactive) | 0.00441 (inactive) | inactive | -1.51% (inactive) and 3.49% (inactive) | 13.4% (inactive) | 26.4% (inactive)
2 | CC(C)C[C@H](NC(=O)[C@@H]1CCCN1C(=O)[C@@H](N)Cc1ccc(O)cc1)C(=O)NCC(N)=O (H-YPLG-NH2) | 621 | -3.8% (inactive) | -9.8% (inactive) | 103 | -65.3% (inactive) | 104 | -0.734 | -0.49 | -1.27 | 1.48% (inactive) | -0.471 (inactive) | -6.7e-05 (inactive) | 0.00565 (inactive) | inactive | -9.78% (inactive) | 2.09% (inactive) | 31.8% (inactive)
3 | COc1ccc(C(=O)N2CCCC2=O)cc1 | 667 | 2.2% (inactive) | 11.2% (inactive) | 104 | -40.5% (inactive) | 108 | 0.0379 | -0.632 | 1.58 | 19% (inactive) | -0.52 (inactive) | -4.5e-05 (inactive) | 0.00436 (inactive) | inactive | 6.16% (inactive) and 14.6% (inactive) | 13.2% (inactive) | 20.9% (inactive)
4 | C[N+]1(C)[C@@H]2CC(OC(=O)[C@H](CO)c3ccccc3)C[C@H]1[C@@H]1O[C@@H]12 (stereo partly specified) | 542 | -16.3% (inactive) | 19% (inactive) | 107 | -56.7% (inactive) | 129 | -0.698 | -0.0087 | -0.0821 | -0.493% (inactive) | -0.433 (inactive) | 2.1e-05 (inactive) | 0.0054 (inactive) | inactive | 9.4% (inactive) | -2.08% (inactive) | 22.3% (inactive)
5 | C=CCn1c(O)c(C=NCCN(C)C)c(=O)[nH]c1=O | 342 | -5% (inactive) | -0.9% (inactive) | 97.7 | 9.5% (inactive) | 97.2 | 0.486 | -0.511 | -0.0175 | 19.3% (inactive) | -0.462 (inactive) | -0.000118 (inactive) | 0.00873 (inactive) | inactive | -19.1% (inactive) | -1.86% (inactive) | -11.3% (inactive)
6 | Cc1c(N=Cc2c(O)n(CCc3ccc(F)cc3)c(=O)[nH]c2=O)c(=O)n(-c2ccccc2)n1C | 647 | -28% (inactive) | – | – | -9.6% (inactive) | 155 | -1.16 | -1.2 | 1.06 | -0.624% (inactive) | -0.389 (inactive) | -4.5e-05 (inactive) | 0.0062 (inactive) | active; weak signal in gallbladder and intestine | 8% (inactive) | – | –
7 | C=CCC1(CN2CCCCCC2=O)C(=O)NC(=O)NC1=O | 656 | 4% (inactive) | – | – | -118% (inactive) | 148 | -0.0973 | 0.0168 | -1.06 | 11.3% (inactive) | -0.517 (inactive) | -6.8e-05 (inactive) | 0.00505 (inactive) | inactive | -7.71% (inactive) | – | –
8 | CC1CCC(C(C)C)C(OP(N)(=O)c2ccccc2)C1 (stereo unspecified) | 413 | -4.7% (inactive) | – | – | -225% (inactive) | 189 | 1.77 | -0.238 | 0.0184 | 36.1% (inactive) | -0.406 (inactive) | -7.4e-05 (inactive) | 0.00486 (inactive) | inactive | 1.67% (inactive) | – | –
9 | Cn1c(O)c(C=NC2CCN(Cc3ccccc3)CC2)c(=O)n(C)c1=O | 440 | 1% (inactive) | – | – | -22.6% (inactive) | 136 | 0.0201 | 1.2 | 0.0643 | 4.25% (inactive) | -0.401 (inactive) | -1.9e-05 (inactive) | 0.00599 (inactive) | inactive | 0.967% (inactive) | – | –
10 | CCCCC1(CN2CCCC2=O)C(=O)NC(=O)NC1=O | 325 | -24.8% (inactive) | – | – | -135% (inactive) | 118 | 0.342 | -1.01 | -1.02 | 3.5% (inactive) | -0.467 (inactive) | 1.5e-05 (inactive) | 0.00649 (inactive) | inactive | 32.8% (inactive) | – | –
11 | CCCCSP1(=S)NCCCN1 | 430 | -6.2% (inactive) | – | – | -45.8% (inactive) | 139 | 1.38 | -0.994 | 0.0968 | 22.7% (inactive) | -0.484 (inactive) | -0.000231 (inactive) | 0.00525 (inactive) | inactive | 32.8% (inactive) | – | –
12 | OC(Cc1ccccc1)(c1ccccc1)C1CN2CCC1CC2 (stereo unspecified) | 556 | -8.4% (inactive) | – | – | -124% (inactive) | 130 | 0.0962 | 1.34 | 0.286 | 1.98% (inactive) | -0.512 (inactive) | -2.1e-05 (inactive) | 0.00546 (inactive) | inactive | 0.812% (inactive) | – | –
